The values below come from ChEMBL document CHEMBL1157539, “Thousands of chemical starting points for antimalarial lead identification” (Nature, 2010).

SMILES strings stand for the structures.

Common to all, as to type: functional
Experiment [1] relates to Plasmodium falciparum. Briefly: GSK_TCMDC: Inhibition of Plasmodium falciparum 3D7 in whole red blood cells, using parasite LDH activity as an index of growth. Test compounds present at 2uM.
Experiment [2] deals with Plasmodium falciparum. Briefly: GSK_TCMDC: Inhibition of Plasmodium falciparum Dd2 in whole red blood cells, using parasite LDH activity as an index of growth. Test compounds present at 2uM.
Experiment [3] concerns HepG2. In words: GSK_TCMDC: Percent inhibition of human HepG2 cell line. Test compounds present at 10uM.

In general, Inhibition refers to how much of the control response was suppressed. Low values mean a response near the control, high ones a response far below the control. In the case of `Cl.Clc1ccc(OCc2ccccc2)c(Cc2ccc(-c3nc4cnccc4[nH]3)o2)c1`, the Inhibition is listed as 99% in experiment [1], 6% in experiment [2] and 2% in experiment [3].
For `c1cncc(Oc2ccc(Nc3ccnc4cc(-c5cccc(CNCCN6CCOCC6)c5)ccc34)cc2)c1`, the values for the Inhibition in experiment [1], in experiment [2] and in experiment [3] were 100%, 99% and 14%, respectively.
The matching figures for `CCN(CC)CCN1C(=O)c2oc3ccc(Cl)cc3c(=O)c2C1c1ccc(SC)cc1` (stereo not given): 98%, 6% and 0%.
The matching figures for `CC(C)(C)c1ccc(NC(=O)c2cccc(CN3CCCN(CC4CCCCC4)CC3)c2)cc1.O=C(O)C(F)(F)F`: 93%, 47% and 97%.
On to `Fc1ccc2[nH]c(-c3ccc(-c4ccc(CNCCc5ccncc5)cc4)s3)nc2c1.O=C(O)C(F)(F)F`, for which the Inhibition in experiment [1] was 99%; in experiment [2] it was 100%; in experiment [3], 34%.
The matching figures for `CCOC(=O)c1ccc(NC(=O)Nc2ccc(-c3ccc(-c4nc5ccccc5[nH]4)cc3)cc2)cc1`: 100%, 100% and 49%.
The matching figures for `N#CN1CC[C@@H](NS(=O)(=O)Cc2ccc(Cl)c(Cl)c2)C1`: 94%, 94% and 13%.
On to `O=C(Nc1cc(C(F)(F)F)ccc1N1CCOCC1)C(Cl)(Cl)Cl`, for which the Inhibition in experiment [1] came out at 100%; in experiment [2], 100%; in experiment [3], 0%.
In the case of `Cc1cc(C)cc(OCC(O)CN(CCN2CCOCC2)C(=O)Nc2ccc(Br)cc2)c1.O=C(O)C(F)(F)F` (stereo not given), the Inhibition in experiment [1] stood at 85%; in experiment [2], 19%; in experiment [3] it was 7%.
The matching figures for `COc1ccc(-c2cc(C(F)(F)F)n3ncc(C(=O)Nc4cc(C)ccc4O)c3n2)cc1OC`: 100%, 100% and 2%.
